Only some compounds are listed: those with a hit (about 6.1% of all), similar ones and a draw of the others.
Tau filament bind = qHTS Assay for Tau Filament Binding | recombinant tau filaments, thioflavin S fluorescence, 15 h; filaments grown with octadecylsulfate alongside compound | Potency, µM (top dose mostly 57.1 µM), inactives show top-dose activity change, negative = inhibition | 71,000 tested, 2% active | AID 596, 2007;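 further: actives lower thioflavin S fluorescence by blocking filaments or displacing dye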
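Thioflavine S fluorescence (ex 450, em 510 nm) reports filaments formed from 1 uM human tau plus 30 uM ODS over 15 h at 37 C (10 mM HEPES pH 7.4, 100 mM NaCl, 5 mM DTT); compounds displacing dye or blocking filaments lower signal.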
Hsp90 Hop PPI = qHTS Assay for Disrupters of an Hsp90 Co-Chaperone Interaction | Hsp90 C-terminal peptide / TPR2A (Hop) interaction, human | 71,000 tested, 0.44% active | AlphaScreen TPR2A-His6 binding biotin-Hsp90 C-terminal peptide | Potency, µM (doses to about 57 µM), without a hit: top-dose activity change, negative = inhibition | AID 595, 2007; active means well fitted curve in either direction with a large enough effect; inconclusive means small, poorly fitted or top-dose-only effect, or another doubt
15-hLO inh = qHTS Assay for Inhibitors of 15-hLO (15-human lipoxygenase); Polyunsaturated fatty acid lipoxygenase ALOX15 (Homo sapiens), P16050; purified 15hLO-1, xylenol orange hydroperoxide absorbance; Potency, µM (highest dose often 57.1 µM), for inactives: at the top dose activity change, negative = inhibition, hits mostly inhibitors; 74,000 tested, 1.4% active; AID 887, 2007; further: nearly all actives have a fitted effect of over 55% in size
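Readout: Fe(III)-xylenol orange absorbance, 573-to-405 nm ratio as reaction progress. Enzyme 40 nM purified human 15hLO-1, substrate 50 uM arachidonic acid, 6 min RT after 15 min compound preincubation; Hepes pH 7.5 buffer with Triton X-100.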
Luciferase inh = qHTS Assay for Inhibitors of Firefly Luciferase. AID 411, 2009. Potency, µM (top dose mostly 57.1 µM), inactives show top-dose activity change, negative = inhibition, hits mostly inhibitors. 72,000 tested, 2.2% active. purified firefly luciferase, luminescence, 8 min; further: nearly all actives have a fitted effect of over 40% in size
Target sequence (P08659 whole entry, looked up): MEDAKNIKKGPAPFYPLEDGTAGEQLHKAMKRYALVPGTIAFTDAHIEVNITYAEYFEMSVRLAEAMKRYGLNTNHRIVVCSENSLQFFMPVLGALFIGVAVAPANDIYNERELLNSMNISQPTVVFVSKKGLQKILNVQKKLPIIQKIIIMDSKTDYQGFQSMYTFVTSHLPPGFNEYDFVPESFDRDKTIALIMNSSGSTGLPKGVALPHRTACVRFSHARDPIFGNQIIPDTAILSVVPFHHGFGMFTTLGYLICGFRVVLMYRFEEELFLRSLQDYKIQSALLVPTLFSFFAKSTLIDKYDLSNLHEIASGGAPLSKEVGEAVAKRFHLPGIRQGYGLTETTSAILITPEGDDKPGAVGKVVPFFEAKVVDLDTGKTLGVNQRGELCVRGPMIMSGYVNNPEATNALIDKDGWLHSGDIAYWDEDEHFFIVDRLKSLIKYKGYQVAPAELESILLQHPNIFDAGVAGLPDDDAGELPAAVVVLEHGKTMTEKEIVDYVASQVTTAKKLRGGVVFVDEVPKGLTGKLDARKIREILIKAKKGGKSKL
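Firefly luciferase (PKLight detection mix) with 10 uM ATP in pH 7.2 imidazole buffer (KCl, MgCl2, Tween 20, BSA). Compounds tested across a concentration series (qHTS). Luminescence read after 8 min at ambient temperature.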
PK Bst = Pyruvate Kinase; purified pyruvate kinase, luminescence ATP production; ribose 5-phosphate activator present at AC10; Potency, µM; 51,000 tested, 1.2% active; AID 361, 2006; in the data active means potency below about 11 µM; inconclusive means mostly about 12 µM to 25 µM;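 the screen sought inhibitors and activators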;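 further: scaled between full activation by ribose 5 phosphate and full inhibition by luteolin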
ERK AVP inh = qHTS Assay for Inhibitors of the ERK Signaling Pathway using a Homogeneous Screening Assay; HEK293-V1b, vasopressin-stimulated pERK AlphaScreen; Potency, µM (series often up to 57.5 µM), without a hit: top-dose activity, negative = inhibition, usual class: inhibitors; 72,000 tested, 0.99% active; AID 995, 2007; further: nearly all actives have a fitted effect of over 55% in size
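Overnight-seeded V1b-HEK293 cells in 1% FBS got compound, then vasopressin (25 nM final, 5 min, 37C), then lysis buffer. AlphaScreen detection of phospho-ERK; activity normalized to basal and full-stimulation controls.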
The depositor's hits bear a star; i = inactive; ? = inconclusive; nt = no result shown; ! = repeats disagree; [ ] = remark or other dose. Unless noted, the call rests on the fitted dose curve; in most records, active means well fitted curve in the direction sought with a large enough effect; inconclusive means small, poorly fitted or top-dose-only effect, or another doubt; inactive means no such curve, though single readings can be large; an effect the other way counts as inactive or inconclusive. Unless noted, on the % scale 0 is the no-effect control and ±100 the full control effect; potency means the concentration at half of the fitted maximal effect.

SMILES	Tau filament bind	Hsp90 Hop PPI	15-hLO inh	Luciferase inh	PK Bst	ERK AVP inh
COc1cccc(-c2cnc(NCc3cc(Cl)ccc3O)n2C)c1	30%	?	32µM*	0%	>57	?
O=C(Nc1c(F)cc(F)cc1Br)c1ccco1	16µM*	-12%	-1%	3%	>57	-3%
COc1ccc(OC)c(Nc2nc(-c3sc(C)nc3C)cs2)c1	-21%	?	-13%	1%	nt	?
Cc1ccccc1N1C(=O)c2cc(S(N)(=O)=O)c(Cl)cc2N[C@H]1C	3%[25.6 µM]	-1%[26 µM]	5%[25.6 µM]	1%[25.5 µM]	nt	-11%[25.7 µM]
CCCC1(C(=O)OC)C=C2C(=C(C(C)C)C(=O)C2C)CN1 (stereo not given)	54%	0%	nt	nt	nt	23%
CCOC(=O)CCCN	-4%[11.4 µM]	-4%[11 µM]	2%[11.4 µM]	0%[11.4 µM]	nt	10%[11.5 µM]
CCN1C(=O)[C@H]2[C@H]3[C@H](O)[C@H](O)C/C(=N/O[C@@H]4O[C@H](COC(C)=O)[C@@H](OC(C)=O)[C@H](OC(C)=O)[C@H]4OC(C)=O)[C@@H]3CC[C@@H]2C1=O	nt	nt	8%[11.4 µM]	0%[11.4 µM]	nt	6%[11.5 µM]
O=S(=O)(c1ccccc1Cl)N1CCC(O)(c2ccc3c(c2)OCO3)CC1	-3%	-2%	-22%	1%	i	32µM*
N[C@@H](Cc1c[nH]c2ccc(O)cc12)C(=O)O	-10%	-4%	?	-4%	nt	-10%
COc1ccc(N=c2oc3c(OC)cccc3cc2C(=O)NCc2ccco2)c(OC)c1	1.3µM*	-7%	-9%	0%	>57	-15%
COc1ccc(CCNc2oc(Cc3cccc4ccccc34)nc2C#N)cc1OC	74%	?	-23%	2%	9.9*	?
O=c1cc(C(F)F)oc2c1ccc1ccccc12	-13%	0%	13µM*	-2%	nt	-11%
COc1ccccc1NC(=O)N1CCN(c2cccc(C(F)(F)F)c2)CC1	2%	?	40µM*	5%	nt	-28%
CC1CCCC(C)N1C(=O)c1cc(-c2ccc(Cl)c(Cl)c2)on1 (stereo not given)	3%	?	-12%	-11%	7.7*	10%
COc1ccccc1S(=O)(=O)Cc1ccc(C(=O)N2CCN(c3ccc(C)cc3)C(C)C2)o1 (stereo not given)	17%	-7%[2.3 µM]	-13%	2%	nt	25µM*
c1cnc2c(OCc3nc4ccccc4[nH]3)cccc2c1	4%	-5%	5%	20µM*	nt	?
O=C(NCc1ccc2c(c1)OCO2)c1c(F)c(F)c(F)c(F)c1F	-1%	1%	5%	3%	7.7*	7%
c1ccc2c(c1)CCN(c1ncnc3nc[nH]c13)C2	0%	-2%	-2%	3%	nt	nt
CN(C)c1ccc(/C=c2\sc3n(c2=O)CCCN=3)cc1	148%	-4%	-8%	2.5µM*	2.7*	-2%
COc1ccc(CC(=O)Nc2cccc(-c3nnc(-c4ccccc4)o3)c2)cc1OC	i	-1%	-13%	-15%	i	5µM*
CC(=O)Nc1nc(-c2ccccc2)nc(-c2ccccc2OC(C)=O)n1	1.3µM*	-13%	16µM*	-6%	nt	?
Cc1ccc(CNC(=O)[C@H](C)[C@@H]2C[C@@]2(C)[C@@H](NC(=O)OCc2ccccc2)c2ccccc2)o1	17%	-6%	nt	nt	nt	4%
Cc1ccccc1CS(=O)(=O)CCC(=O)NCCCN1CCN(c2ccccc2F)CC1	7%	-10%	-1%	2%	>57	-6%
CN1CCN(c2ncc3nc(CCc4ccccc4)c(=O)n(C)c3n2)CC1	42%	-2%	2%	-3%[11.4 µM]	nt	-12%
CCOC(=O)c1ccc(NC(=O)c2ccc(C)c(S(=O)(=O)N3CCOCC3)c2)cc1	26%[11.4 µM]	-2%[11 µM]	-17%[11.4 µM]	-2%	nt	3.2µM*
SMILES	Tau filament bind	Hsp90 Hop PPI	15-hLO inh	Luciferase inh	PK Bst	ERK AVP inh
COc1ccc(C(=O)Nc2nc(-c3cccs3)cs2)cc1	8%	1%	-25%	16µM*	?	?
COC(=O)Nc1nc2c(C)cccc2s1	0%	-11%	-14%	1%	>57	-6%
COc1ccc(/C=C/C(=O)c2ccc(O)cc2O)cc1OC	nt	nt	16µM*	nt	nt	16µM*
COc1cccc(-c2ccc3ncnc(NCc4ccccc4)c3c2)c1	108%	-7%	?	0%[2.29 µM]	nt	?
Cc1ccc(-c2nc(-c3ccccn3)no2)cc1	nt	nt	5%	nt	nt	nt
Cc1ccc(C(=O)Nc2ncc(Cc3ccccc3)s2)o1	12%	-3%	2%	13µM*	?	9%
N=c1ccn2c(n1)O[C@H]1[C@@H](OP(=O)(O)O)[C@H](CO)O[C@H]12	-2%[11.4 µM]	-3%[11 µM]	2%[11.4 µM]	2%[11.4 µM]	nt	12%[11.5 µM]
O=C(NCCN1CCOCC1)c1cccc(Cl)c1	6%	-3%	-5%	-1%	>57	-12%
CN(C)c1ccc(NC(=O)c2cccc(N3C(=O)CCC3=O)c2)cc1	-10%	-3%	-26%	13µM*	nt	-19%
C[C@@H]1C[C@@]2(C)Oc3ccccc3[C@H]3OC[C@]1(COC(=O)Nc1ccccc1)[C@@H](C)[C@@H]32	?	13%	nt	0%[11.4 µM]	nt	nt
CN(C)c1ccc(-c2ccc3ncnc(N(C)Cc4ccco4)c3c2)cc1	20µM*	6%	-19%	0%[2.29 µM]	nt	-28%
O=C(/C=C/c1ccc(O)c(O)c1)O[C@@H]1C[C@@](O)(C(=O)O)C[C@H](O)[C@@H]1O	nt	nt	-3%[25.6 µM]	nt	nt	-19%
CCn1c2ccccc2c2nc3ccccc3nc21	-13%	?	-30%	-7%	nt	-8%
CC(C)=CCc1c(O)cc(O)c2c1O[C@H](c1ccccc1)CC2=O	40µM*	2%	2%[25.6 µM]	3%[11.4 µM]	nt	20%
COc1ccc2nc3c(cc2c1)Cc1ccccc1-3	?	?	nt	nt	nt	32µM*
CC(=O)Nc1ccc(-c2nc3ccc(Cl)cc3[nH]2)cc1	nt	nt	-3%[25.6 µM]	nt	nt	-26%
c1ccc2c3c([nH]c2c1)-c1[nH]ncc1CC3	22%	-7%	7%	-5%	3.1*	-20%
c1ccc(-c2cnc(-c3ccc(-c4ncc(-c5ccccc5)o4)cc3)o2)cc1	-1%[11.4 µM]	-2%[11 µM]	?	1%[11.4 µM]	nt	5%[11.5 µM]
Cc1nc(N2CCOCC2)c2nc(-c3ccccc3)n(CCCN3CCOCC3)c2n1	18%	-3%	-9%	nt	nt	-11%
Cc1ccc(C(=O)c2cn[nH]c2-c2cc(Cl)ccc2O)cc1	-13%	-3%	20µM*	0%	>57	-18%
